Bioassay records deposited in PubChem BioAssay by National Center for Advancing Translational Sciences (NCATS).
TDP1 cell CPT – qHTS for Inhibitors of human tyrosyl-DNA phosphodiesterase 1 (TDP1): qHTS in cells in presence of CPT. Potency, µM (titrated, usually from 46.2 µM), for inactives: at the top dose activity change, negative = growth inhibition, hits mostly inhibitors. chicken DT40 Tdp1-/-;hTDP1 cells + 20 nM CPT, ATP luminescence, 48 h. 420,000 compounds, 12% hits. AID 686979, 2013; note: potency is the fitted concentration of half-maximal effect; % is set by controls: 0 for no effect and ±100 for the full control effect; nearly all actives have a fitted effect of over 55% in size
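Cell growth measured by CellTiter-Glo luminescence after a minimum 48 h, 37 C compound exposure with 20 nM CPT in Tdp1-knockout DT40 cells stably expressing hTDP1, seeded 400/well; qHTS titration format.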
TDP1 cell noCPT – qHTS for Inhibitors of human tyrosyl-DNA phosphodiesterase 1 (TDP1): qHTS in cells in absence of CPT. DT40 Tdp1-/- hTDP1 cells, no CPT, ATP luminescence, 48 h. Potency, µM (doses to about 46.2 µM), for inactives: at the highest dose activity change, negative = growth inhibition, hits mostly inhibitors. AID 686978, 2013. 420,000 compounds, 15% hits; note: potency is the fitted concentration of half-maximal effect; % is set by controls: 0 for no effect and ±100 for the full control effect; nearly all actives have a fitted effect of over 55% in size
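No-CPT arm: Tdp1-/-;hTDP1 DT40 cells (400/well) plus compounds, incubated ≥48 hr at 37 °C. Readout CellTiter-Glo luminescence.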
IL1B secr inh – qHTS for Inhibitors of Inflammasome Signaling: IL-1-beta AlphaLISA Primary Screen | THP-1 LPS/ATP IL-1B secretion, AlphaLISA, 16 h; active compounds read low | AID 743279, 2014 | 360,000 compounds, 4.7% hits | activity change, % at 57.5 µM; in the data active = activity change below about -50%; inconclusive = mostly about -30% to -49%; note: % is set by controls: 0 for no effect and ±100 for the full control effect
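Secreted IL-1B measured by AlphaLISA bead assay after 16 h compound exposure of THP-1 cells; compounds (final up to 57.5 uM) added 1 h before LPS (250 ng/mL) and ATP (1.25 mM) stimulation; lower signal means less secretion.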
TGFb SMAD3 inh – qHTS for Inhibitors of TGF-b | HepG2 CAGA-GFP TGF-b/SMAD3 reporter, GFP fluorescence, 18 h; TGF-beta stimulated, 500 pg/mL final | Potency, µM (series often up to 46.1 µM), for the others: top-dose activity, negative = inhibition, hits mostly inhibitors | 410,000 compounds, 1.2% hits | AID 588855, 2011; note: potency is the fitted concentration of half-maximal effect; % is set by controls: 0 for no effect and ±100 for the full control effect; nearly all actives have a fitted effect of over 65% in size
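Inhibition was scored as loss of TGF-beta-induced (500 pg/mL final, 18 hours, 37 degrees C) GFP in HEPG2 cells carrying a CAGA-GFP reporter, in DMEM with 1% FBS. Well GFP was summed per cell; Activity was normalised to unstimulated and stimulated DMSO wells, then concentration-response fitting.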
HepG2 viability – qHTS for Inhibitors of TGF-b: Cytotox Counterscreen. HepG2 CAGA-GFP viability, ATP luminescence, 18 h. Potency, µM (doses to about 46.1 µM), for inactives: at the highest dose activity change, negative = cytotoxicity, usual class: cytotoxic. 410,000 compounds, 0.76% hits. AID 588856, 2011; note: potency is the fitted concentration of half-maximal effect
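HepG2 CAGA-GFP cells (1000/well, DMEM with 1% FBS) received compound, then TGF-beta at 500 pg/mL final, and were incubated 18 hours at 37 degrees C. Viability was read by CellTiter-Glo luminescence. Media-only wells were set as complete cell-killing and DMSO as no toxicity.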
ASM inhibitor – Inhibitors of Secretory Acid Sphingomyelinase (S-ASM): qHTS. Sphingomyelin phosphodiesterase (Homo sapiens), P17405. placental ASM, HMU-PC fluorogenic substrate, 60 min. Potency, µM (titrated, usually from 57.5 µM), for inactives: at the highest dose activity change, negative = inhibition, actives largely listed as inhibitors. 340,000 compounds, 0.006% hits. AID 504937, 2011; note: potency is the fitted concentration of half-maximal effect
Target sequence (P17405 47-631 limits assumed): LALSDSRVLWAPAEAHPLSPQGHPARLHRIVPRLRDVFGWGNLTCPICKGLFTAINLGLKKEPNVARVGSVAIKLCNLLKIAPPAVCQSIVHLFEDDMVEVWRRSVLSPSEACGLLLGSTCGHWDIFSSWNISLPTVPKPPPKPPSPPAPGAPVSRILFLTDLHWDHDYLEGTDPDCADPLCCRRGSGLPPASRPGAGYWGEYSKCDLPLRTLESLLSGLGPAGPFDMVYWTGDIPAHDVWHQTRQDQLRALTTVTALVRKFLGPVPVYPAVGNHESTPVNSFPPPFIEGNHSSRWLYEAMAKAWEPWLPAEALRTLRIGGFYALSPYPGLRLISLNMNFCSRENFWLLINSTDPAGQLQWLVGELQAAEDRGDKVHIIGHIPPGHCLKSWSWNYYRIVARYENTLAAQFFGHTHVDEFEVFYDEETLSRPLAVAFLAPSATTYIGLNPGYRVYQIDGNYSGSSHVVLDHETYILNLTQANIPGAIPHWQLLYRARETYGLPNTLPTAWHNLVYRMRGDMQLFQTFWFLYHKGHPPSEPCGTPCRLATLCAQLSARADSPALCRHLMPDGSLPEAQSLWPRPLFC
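Fluorescence read-out (Ex 386 nm, Em 447 nm) after stopping the reaction at pH 10. Enzyme: ASM from human placenta; substrate HMU-PC0, 9 uM final; 60 min, 37 °C. Compound preincubation 10 min, ambient temperature.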
Numbers without * were called inactive; i = inactive; ? = inconclusive; · = not tested or not shown; [ ] = dose if it differs, or a comment. An excerpt weighted towards active compounds, which were near 19% of everything screened. Unless noted, calls come from the whole dose curve; as a rule, active = well fitted curve in the direction sought with a large enough effect; inconclusive = small, poorly fitted or top-dose-only effect, or another doubt; inactive = no such curve, though single readings can be large; an effect the other way counts as inactive or inconclusive.

SMILES	TDP1 cell CPT	TDP1 cell noCPT	IL1B secr inh	TGFb SMAD3 inh	HepG2 viability	ASM inhibitor
O=C(Cc1cccc2ccccc12)NCCOc1ccccc1F	-27%	-24%	-84*	-18%	-1%	4%
CCc1ccc(NC(=O)CN2C(=O)C(c3ccc(C)cc3)=NC23CCCCC3)cc1	?	?	·	·	-17%	·
COc1ccc(-c2nc3cc(C)ccc3cc2CN(C(=O)c2ccc(C)s2)C2CC2)cc1OC	-12%[9.04 µM]	21µM*	·	·	·	·
CCOc1ccccc1NC(=O)C(Cc1ccccc1)NS(=O)(=O)c1ccc2c(c1)oc(=O)n2C (stereo unspecified)	?	8%	·	-7%	-28%	·
COc1cc(/C=N\NC(=O)C(C)(C)O)ccc1OC/C=C/c1ccccc1	?	-24%	-9	0%	-29%	-3%
COCCn1c(=O)cnc2cnc(OCc3ccccc3)nc21	-12%	?	·	·	·	·
O=[N+]([O-])c1ccc(N2CCCC2)cc1NCc1ccccc1	-20%	?	19	4%	-4%	-16%
CCC(=O)Nc1sc2c(c1C(N)=O)CCN(Cc1ccccc1)C2	-3%	?	-24	-1%	-21%	252%
CCn1cc2nc(SCC(=O)Nc3ccc(OC)cc3OC)n(Cc3ccc(Cl)cc3)c(=O)c2n1	21µM*	18µM*	·	9%	-25%	·
CC1CN(C(=O)c2cc(S(=O)(=O)N3CCCC3)ccc2Cl)CC(C)O1 (stereo unspecified)	-19%	?	45	-2%	7%	3%
Oc1ccc2ccccc2c1CN1CCN(C/C=C/c2ccccc2)CC1	-33%	-13%	-77*	-34%	-23%	5%
CCN(CC)C(=S)SSC(=S)N(CC)CC	0.021µM*	0.15µM*	-110*	?	-56%	0%
CCOC(=O)C(C(C)=O)c1c(Br)c(O)c(O)c2c(C(=O)c3ccc(C)cc3)coc12 (stereo unspecified)	2.9µM*	2.6µM*	-27	10µM*	-41%	-9%
COc1ccc(CC2(CO)CCN(CC3=Cc4cc(Cl)ccc4OC3)CC2)cc1	13µM*	6.5µM*	-87*	?	-97%	-2%
Cc1ccc(-c2nn(CCC(=O)O)cc2/C=C\C(=O)c2ccc(Br)cc2)cc1	12µM*	?	-25	?	-52%	-4%
O=C(COC(=O)c1ccc(F)c(S(=O)(=O)N2CCOCC2)c1)NCc1ccc(F)cc1	6%	-10%	2	0%	-3%	3%
COc1ccc(CNC(=O)N2CCN(c3cccc(Cl)c3)CC2)cc1OC	?	?	-16	1%	-24%	0%
CC(=O)Oc1ccc(N(C(C)=O)S(=O)(=O)c2ccc(C)cc2C)c2ccccc12	23µM*	?	88	?	-95%	9%
CCN(Cc1ccccc1)C(=O)C1CCN(S(=O)(=O)c2c(C)noc2/C=C/c2ccc(C)cc2)CC1	?	?	·	-36%	-7%	·
CCCSc1nc2c(cnn2-c2ccc(C)c(C)c2)c(=O)[nH]1	-4%	1%	-10	-7%	-43%	3%
COc1ccc(CNC(=O)CN(Cc2ccco2)C(=O)CNS(=O)(=O)c2ccccc2)cc1	?	-25%	-67*	-6%	-8%	-4%
O=C(CSC1=NS(=O)(=O)c2cc(F)ccc2N1)Nc1ccccc1	16%	-30%	9	7%	2%	·
CCCc1c(-c2cccc(Cl)c2)ncn1Cc1ccccc1OC	5.8µM*	9.2µM*	?	·	·	·
Cc1ccc(NC(=O)C2(S(=O)(=O)c3ccc(Cl)cc3)CC2)c(Br)c1	?	16µM*	-4	1%	-14%	-2%
COc1cccc(NC(=O)COC(=O)c2c3c(nc4ccccc24)CCC(C)C3)c1 (stereo unspecified)	8.2µM*	9.2µM*	0	?	-55%	-15%
SMILES	TDP1 cell CPT	TDP1 cell noCPT	IL1B secr inh	TGFb SMAD3 inh	HepG2 viability	ASM inhibitor
O=C(NCCN1C(=O)S/C(=C\c2ccc(Cl)cc2)C1=O)C1=COCCO1	-24%	-20%	7	-3%	-13%	2%
CCOc1ccc(Br)cc1C1C(C(=O)OC)=C(N)Oc2cc(N(C)C)ccc21 (stereo unspecified)	5.2µM*	?	30	?	-7%	3%
C[C@@H]1O[C@H](C2CCCC2)CC2=C1C(=O)OC(C)(C)O2	-4%	-21%	28	·	·	·
C[C@@H]1CN([C@@H](C)CO)C(=O)CCCn2nncc2CO[C@@H]1CN(C)S(=O)(=O)c1ccccc1C#N	3%	-12%	-22	-6%	-3%	·
CC(C(=O)OCC(=O)c1cccc([N+](=O)[O-])c1)N1C(=O)C2C3C=CC(C3)C2C1=O (stereo unspecified)	-13%	-19%	29	14%	7%	-1%
O=[N+]([O-])c1ccc(N2CCN(C(=S)Nc3ccc(F)cc3F)CC2)cc1	6.5µM*	8.2µM*	-8	-2%	0%	-8%
Cc1cc(NC(=O)Nc2cccc(Cl)c2)n(-c2ccccn2)n1	?	18µM*	-73*	?	-27%	-3%
COc1ccccc1CCC(=O)Nc1ncc(C)s1	10µM*	?	0	11%	0%	-1%
COC(=O)c1c(NC(=O)COC(=O)[C@@H](NS(=O)(=O)c2ccc(C)cc2)C(C)C)sc2c1CCC2	?	23µM*	-29	?	-1%	-1%
CCCCC(=O)NNC(=S)NC(=O)c1ccc(C)cc1	-104%	?	61	-10%	-23%	-2%
N#Cc1ccsc1NC(=O)CN(Cc1ccccc1)Cc1ccccc1	21µM*	15µM*	0	?	-7%	-6%
COCCN1C(=O)c2oc3ccc(C)cc3c(=O)c2C12C(=O)N(C)c1ccccc12 (stereo unspecified)	6%	-2%	·	-23%	1%	·
